Laboratory results reported in PubChem BioAssay (NCATS).
Inconclusive results are not listed. The source made the active and inactive calls. Calls come from the whole dose curve; as a rule, active = well fitted inhibition curve with a large enough effect; inconclusive = small, poorly fitted or top-dose-only effect; inactive = flat fitted curve, though single readings scatter.

Assays:
[1] = qHTS profiling for inhibitors of Plasmodium falciparum proliferation (AID 504749); note: nearly all actives have a fitted effect of over 60% in size;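 for activity, negative = inhibition: 0% = DMSO vehicle and full inhibition = artemisinin control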; details: P. falciparum in erythrocytes, SYBR Green DNA, 72 h
How it was run: (§1)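 P. falciparum-infected erythrocytes (0.3% parasitemia, 2.5% hematocrit) incubated with compound 72 h at 37 C, 5% CO2. Parasite DNA detected by SYBR Green after lysis, overnight at room temperature; normalised to 0.29 uM artemisinin and DMSO.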

[2] = system: 3D7; experiment: as above; details: P. falciparum in erythrocytes, SYBR Green DNA, 72 h; series mostly up to 28.7 µM
How it was run: as §1

[3] = system: 7G8; experiment: as above; details: P. falciparum in erythrocytes, SYBR Green DNA, 72 h; series mostly up to 28.7 µM
How it was run: as §1

[4] = system: AA1029; experiment: as above; details: P. falciparum in erythrocytes, SYBR Green DNA, 72 h; series mostly up to 28.7 µM
How it was run: as §1

[5] = system: AS120; experiment: as above; details: P. falciparum in erythrocytes, SYBR Green DNA, 72 h; series mostly up to 28.7 µM
How it was run: as §1

[6] = system: ATS189; experiment: as above; details: P. falciparum in erythrocytes, SYBR Green DNA, 72 h; series mostly up to 28.7 µM
How it was run: as §1

[7] = system: ATS95; experiment: as above; details: P. falciparum in erythrocytes, SYBR Green DNA, 72 h; series mostly up to 28.7 µM
How it was run: as §1

[8] = system: C2A; experiment: as above; details: P. falciparum in erythrocytes, SYBR Green DNA, 72 h; series mostly up to 28.7 µM
How it was run: as §1

[9] = system: CP185; experiment: as above; details: P. falciparum in erythrocytes, SYBR Green DNA, 72 h; series mostly up to 28.7 µM
How it was run: as §1

[10] = system: CP191; experiment: as above; details: P. falciparum in erythrocytes, SYBR Green DNA, 72 h; series mostly up to 28.7 µM
How it was run: as §1

[11] = system: CP192; experiment: as above; details: P. falciparum in erythrocytes, SYBR Green DNA, 72 h; series mostly up to 28.7 µM
How it was run: as §1

[12] = system: CP194; experiment: as above; details: P. falciparum in erythrocytes, SYBR Green DNA, 72 h; series mostly up to 28.7 µM
How it was run: as §1

[13] = system: CP201; experiment: as above; details: P. falciparum in erythrocytes, SYBR Green DNA, 72 h; series mostly up to 28.7 µM
How it was run: as §1

[14] = system: CP203; experiment: as above; details: P. falciparum in erythrocytes, SYBR Green DNA, 72 h; series mostly up to 28.7 µM
How it was run: as §1

[15] = system: CP211; experiment: as above; details: P. falciparum in erythrocytes, SYBR Green DNA, 72 h; series mostly up to 28.7 µM
How it was run: as §1

[16] = system: CP215; experiment: as above; details: P. falciparum in erythrocytes, SYBR Green DNA, 72 h; series mostly up to 28.7 µM
How it was run: as §1

[17] = system: CP217; experiment: as above; details: P. falciparum in erythrocytes, SYBR Green DNA, 72 h; series mostly up to 28.7 µM
How it was run: as §1

[18] = system: CP237; experiment: as above; details: P. falciparum in erythrocytes, SYBR Green DNA, 72 h; series mostly up to 28.7 µM
How it was run: as §1

[19] = system: CP238; experiment: as above; details: P. falciparum in erythrocytes, SYBR Green DNA, 72 h; series mostly up to 28.7 µM
How it was run: as §1

[20] = system: CP247; experiment: as above; details: P. falciparum in erythrocytes, SYBR Green DNA, 72 h; series mostly up to 28.7 µM
How it was run: as §1

[21] = at 28.7 µM (top of the series), parasite line A
[22] = at 28.7 µM (top of the series), parasite line B
Potency is the fitted concentration of half-maximal effect.

CCCn1c(=O)[nH]c(=O)c2[nH]cnc21
inactive: activity, negative = inhibition [1, 21] -4.05% | activity, negative = inhibition [1, 22] 5.13% | Potency [2] | Potency [3] | Potency [4] | Potency [5] | Potency [6] | Potency [7] | Potency [8] | Potency [9] | Potency [10] | Potency [11] | Potency [12] | Potency [13] | Potency [14] | Potency [15] | Potency [16] | Potency [17] | Potency [18] | Potency [19] | Potency [20]

CCOC(=O)OC(C)OC1=C(C(=O)Nc2ccccn2)N(C)S(=O)(=O)c2ccccc21 (configuration not stated)
inactive: activity, negative = inhibition [1, 21] 3.03% | activity, negative = inhibition [1, 22] 19.4% | Potency [2] | Potency [3] | Potency [4] | Potency [5] | Potency [6] | Potency [7] | Potency [8] | Potency [9] | Potency [10] | Potency [11] | Potency [12] | Potency [13] | Potency [14] | Potency [15] | Potency [16] | Potency [17] | Potency [18] | Potency [19] | Potency [20]

CCCCCCCCCCCCCCCC[N+](C)(C)CC
active: Potency ([1]; parasite line A) 3.98 µM | Potency ([1]; parasite line B) 5.01 µM | Potency [2] 3.55 µM | Potency [3] 3.55 µM | Potency [4] 4.47 µM | Potency [5] 5.01 µM | Potency [6] 10 µM | Potency [7] 6.31 µM | Potency [8] 3.55 µM | Potency [9] 3.98 µM | Potency [10] 3.98 µM | Potency [11] 4.78 µM | Potency [12] 6.01 µM | Potency [13] 6.75 µM | Potency [14] 10.7 µM | Potency [15] 4.78 µM | Potency [16] 9.53 µM | Potency [17] 5.62 µM | Potency [18] 4.47 µM | Potency [19] 5.01 µM | Potency [20] 4.47 µM

O=C(O)CNC(=O)c1ccccc1
inactive: activity, negative = inhibition [1, 21] -0.717% | activity, negative = inhibition [1, 22] 10.3% | Potency [2] | Potency [3] | Potency [4] | Potency [5] | Potency [6] | Potency [7] | Potency [8] | Potency [9] | Potency [10] | Potency [11] | Potency [12] | Potency [13] | Potency [14] | Potency [15] | Potency [16] | Potency [17] | Potency [18] | Potency [19] | Potency [20]

N[C@@H](Cc1cnc[nH]1)C(=O)O
inactive: activity, negative = inhibition [1, 21] 3.46% | activity, negative = inhibition [1, 22] 9.36% | Potency [2] | Potency [3] | Potency [4] | Potency [5] | Potency [6] | Potency [7] | Potency [8] | Potency [9] | Potency [10] | Potency [11] | Potency [12] | Potency [13] | Potency [14] | Potency [15] | Potency [16] | Potency [17] | Potency [18] | Potency [19] | Potency [20]

O=C(CCN1CCC(c2ccccc2)C1)c1ccc2c(c1)OCCO2 (configuration not stated)
inactive: activity, negative = inhibition [1, 21] 10.2% | activity, negative = inhibition [1, 22] 1.82% | Potency [2] | Potency [3] | Potency [4] | Potency [5] | Potency [6] | Potency [7] | Potency [8] | Potency [9] | Potency [10] | Potency [11] | Potency [12] | Potency [13] | Potency [14] | Potency [15] | Potency [16] | Potency [17] | Potency [18] | Potency [19] | Potency [20]

C1CCc2nnnn2CC1
inactive: activity, negative = inhibition [1, 21] 11.2% | activity, negative = inhibition [1, 22] 0.626% | Potency [2] | Potency [3] | Potency [4] | Potency [5] | Potency [6] | Potency [7] | Potency [8] | Potency [9] | Potency [10] | Potency [11] | Potency [12] | Potency [13] | Potency [14] | Potency [15] | Potency [16] | Potency [17] | Potency [18] | Potency [19] | Potency [20]

CCCCCC=CCC=CCCCCCCCC(=O)OCC
inactive: activity, negative = inhibition [1, 21] 1.14% | activity, negative = inhibition [1, 22] 2.81% | Potency [2] | Potency [3] | Potency [4] | Potency [5] | Potency [6] | Potency [7] | Potency [8] | Potency [9] | Potency [10] | Potency [11] | Potency [12] | Potency [13] | Potency [14] | Potency [15] | Potency [16] | Potency [17] | Potency [18] | Potency [19] | Potency [20]

CC(=O)Nc1c(I)cc(I)c(C(=O)O)c1I
inactive: activity, negative = inhibition [1, 21] 6.87% | activity, negative = inhibition [1, 22] 14.3% | Potency [2] | Potency [3] | Potency [4] | Potency [5] | Potency [6] | Potency [7] | Potency [8] | Potency [9] | Potency [10] | Potency [11] | Potency [12] | Potency [13] | Potency [14] | Potency [15] | Potency [16] | Potency [17] | Potency [18] | Potency [19] | Potency [20]

CCN(CC)C(=O)N1CCN(C)CC1
inactive: activity, negative = inhibition ([1]; at 12.8 µM (top of the series), parasite line A) 5.24% | activity, negative = inhibition ([1]; at 12.8 µM (top of the series), parasite line B) 18.6% | Potency [2] | Potency [3] | Potency [4] | Potency [5] | Potency [6] | Potency [7] | Potency [8] | Potency [9] | Potency [10] | Potency [11] | Potency [12] | Potency [13] | Potency [14] | Potency [15] | Potency [16] | Potency [17] | Potency [18] | Potency [19] | Potency [20]

O=C(O)c1cc2cc(Cc3cccnc3)ccc2o1
inactive: activity, negative = inhibition [1, 21] 9.24% | activity, negative = inhibition [1, 22] 5.6% | Potency [2] | Potency [3] | Potency [4] | Potency [5] | Potency [6] | Potency [7] | Potency [8] | Potency [9] | Potency [10] | Potency [11] | Potency [12] | Potency [13] | Potency [14] | Potency [15] | Potency [16] | Potency [17] | Potency [18] | Potency [19] | Potency [20]

C[N+]1(CCCCC[N+]2(C)CCCC2)CCCC1
inactive: activity, negative = inhibition [1, 21] 2.83% | activity, negative = inhibition [1, 22] 3.44% | Potency [2] | Potency [3] | Potency [4] | Potency [5] | Potency [6] | Potency [7] | Potency [8] | Potency [9] | Potency [10] | Potency [11] | Potency [12] | Potency [13] | Potency [14] | Potency [15] | Potency [16] | Potency [17] | Potency [18] | Potency [19] | Potency [20]
